Experimental data from PubChem BioAssay.
Inconclusive results are not listed. The source made the active and inactive calls.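 The calls were made as follows, unless noted: active = efflux inhibition above 0.42, the validation set average plus 4 SD; inconclusive = no clear call, values can overlap the other calls; inactive = the rest.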

What was measured:
[1] = yeast TOR pathway RPL19A-GFP modulators, primary screen, cell-based, S. cerevisiae, multiplex flow cytometry (AID 1862; in the data active = percent of DMSO control GFP below about 86%;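 also: lower values mimic rapamycin by blocking the RPL19A rise seen in DMSO cells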); settings: S. cerevisiae RPL19A-GFP strain, flow cytometry fluorescence, 3 h; at 10 µM; stronger effect = lower value
[2] = modulators of MEP2-GFP levels in yeast, primary screen, S. cerevisiae, multiplex flow cytometry (AID 1867;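 active = GFP response, as percent of the DMSO control, above the screen-wide mean plus 3 SD, about 139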;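 also: median GFP channel fluorescence of barcode-gated MEP2-GFP cells measured by flow cytometry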); settings: S. cerevisiae MEP2-GFP strain, 3 h, at 10 µM, stronger effect = higher value, 100% means same as DMSO wells
[3] = modulators of CIT2-GFP expression in yeast, primary screen, S. cerevisiae, GFP fusion, multiplex flow cytometry (AID 1870;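 active = percent response above a set limit, the screen-wide mean plus 3 SD, cut at about 130% in these data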;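 also: barcoded CIT2-GFP strain pooled with four other GFP strains with rapamycin as positive control; median GFP fluorescence per well over plate mean of DMSO wells so 100% = DMSO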); settings: 3 h, at 10 µM, stronger effect = higher value
[4] = modulators of LAP4-GFP expression in yeast, primary screen, S. cerevisiae, multiplex flow cytometry (AID 1873;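 active = GFP signal, as percent of the solvent control, above the screen mean plus 3 SD, about 149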); settings: 3 h, at 10 µM, stronger effect = higher value
[5] = modulators of AGP1-GFP expression in yeast TOR pathway, primary screen, cell-based, multiplex flow cytometry, S. cerevisiae (AID 1887;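 active = GFP signal above the screen-wide mean plus 3 SD, that is over about 124.5% of the solvent control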;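 also: AGP1-GFP fusion strain of S. cerevisiae within a five-strain barcoded multiplex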); settings: 3 h, at 10 µM, stronger effect = higher value
[6] = inhibitors of CD8+ T cell-vesicle binding, pilot screen, LFA-1/ICAM-1 modulator project, MLPCN validation set, flow cytometry (AID 2523;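 active = response below a set limit, under 55% cells CD8-positive and vesicle-bound, and CD8 cells' 90th-percentile brightness under 279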;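 as to vesicle binding response: mean PE anti-B7-1 fluorescence of CD8+ cells relative to row control; 100% = QL9-loaded vesicles with DMSO vehicle in the same plate row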); settings: 2C mouse CD8+ T cells, at 7 µM, stronger effect = lower value; double positive events: measured here: CD8+/vesicle+ event percentage
[7] = target: Integrin beta-1 (Homo sapiens) + Integrin alpha-4 (Homo sapiens) (UniProt P13612+P05556); experiment: inhibition of HUTS-21 binding to VLA-4, pilot screen, VLA-4 allosteric modulator project, U937 cells, HUTS-21 mAb, flow cytometry, validation set (AID 2674;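 active = inhibition above 50%, about 3 SD of the validation set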;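 also: antibody binding induced by the VLA-4 ligand LDV present at three times its Kd; 0% = LDV ligand with antibody and no compound and 100% = antibody without LDV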); settings: HUTS-21 LIBS mAb binding, at 6.7 µM, stronger effect = higher value, binding induced by LDV ligand
Chain of Integrin beta-1 (Homo sapiens) + Integrin alpha-4 (Homo sapiens) (P05556 whole entry, looked up): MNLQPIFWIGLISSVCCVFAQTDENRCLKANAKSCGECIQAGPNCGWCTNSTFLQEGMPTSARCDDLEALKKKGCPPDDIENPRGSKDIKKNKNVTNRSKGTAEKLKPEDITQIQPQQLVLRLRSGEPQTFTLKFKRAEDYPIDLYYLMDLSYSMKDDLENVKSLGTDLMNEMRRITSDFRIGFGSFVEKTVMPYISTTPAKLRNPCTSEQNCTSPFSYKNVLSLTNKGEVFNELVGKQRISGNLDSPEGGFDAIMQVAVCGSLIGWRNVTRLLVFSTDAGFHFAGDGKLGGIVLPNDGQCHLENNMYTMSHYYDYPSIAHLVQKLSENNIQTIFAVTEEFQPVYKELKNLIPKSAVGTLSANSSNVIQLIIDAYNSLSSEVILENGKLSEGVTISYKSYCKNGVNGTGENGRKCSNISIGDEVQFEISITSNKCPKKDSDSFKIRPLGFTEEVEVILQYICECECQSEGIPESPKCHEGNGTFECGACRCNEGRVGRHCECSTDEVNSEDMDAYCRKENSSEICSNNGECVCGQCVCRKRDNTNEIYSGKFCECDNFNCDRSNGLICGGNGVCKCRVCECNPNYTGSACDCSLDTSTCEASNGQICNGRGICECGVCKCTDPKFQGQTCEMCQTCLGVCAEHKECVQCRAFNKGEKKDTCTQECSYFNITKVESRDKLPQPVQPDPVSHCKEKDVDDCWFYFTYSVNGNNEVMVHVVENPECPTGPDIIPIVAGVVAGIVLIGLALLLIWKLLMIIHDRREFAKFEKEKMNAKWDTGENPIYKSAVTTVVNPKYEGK
Chain of Integrin beta-1 (Homo sapiens) + Integrin alpha-4 (Homo sapiens) (P13612 whole entry, looked up): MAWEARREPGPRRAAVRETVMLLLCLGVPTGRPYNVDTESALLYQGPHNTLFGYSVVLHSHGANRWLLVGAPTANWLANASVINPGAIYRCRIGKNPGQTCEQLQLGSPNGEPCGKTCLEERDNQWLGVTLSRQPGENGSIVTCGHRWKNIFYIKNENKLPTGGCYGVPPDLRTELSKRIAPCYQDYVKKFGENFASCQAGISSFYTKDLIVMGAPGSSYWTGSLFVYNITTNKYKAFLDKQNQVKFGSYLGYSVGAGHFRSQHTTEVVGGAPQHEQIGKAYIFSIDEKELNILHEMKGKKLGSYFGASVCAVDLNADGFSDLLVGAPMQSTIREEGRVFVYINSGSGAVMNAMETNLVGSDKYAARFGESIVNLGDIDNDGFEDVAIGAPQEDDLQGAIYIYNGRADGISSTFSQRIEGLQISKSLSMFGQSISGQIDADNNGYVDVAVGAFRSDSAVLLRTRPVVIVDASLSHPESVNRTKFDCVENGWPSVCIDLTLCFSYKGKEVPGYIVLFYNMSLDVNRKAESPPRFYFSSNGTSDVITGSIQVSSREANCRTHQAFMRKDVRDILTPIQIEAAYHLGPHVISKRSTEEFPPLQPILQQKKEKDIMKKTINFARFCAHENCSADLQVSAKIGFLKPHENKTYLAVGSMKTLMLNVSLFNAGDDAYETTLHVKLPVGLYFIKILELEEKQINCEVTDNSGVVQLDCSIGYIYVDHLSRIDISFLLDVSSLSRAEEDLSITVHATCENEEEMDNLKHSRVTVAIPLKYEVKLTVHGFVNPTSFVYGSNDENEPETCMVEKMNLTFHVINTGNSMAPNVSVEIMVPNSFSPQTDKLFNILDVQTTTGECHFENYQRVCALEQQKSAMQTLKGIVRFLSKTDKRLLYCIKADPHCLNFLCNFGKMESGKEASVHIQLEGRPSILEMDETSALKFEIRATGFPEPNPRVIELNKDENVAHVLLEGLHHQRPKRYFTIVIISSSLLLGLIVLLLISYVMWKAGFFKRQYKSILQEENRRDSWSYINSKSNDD

[8] = superoxide lowering in aged yeast cells, pilot screen, validation compound set (AID 2706;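 active = superoxide response below 65% of plate, a cut near 3 SD across the whole screen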;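 also: yeast exposed to compound for one week at 30 degrees C before staining; 100% = mean of all compound wells on the same plate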); settings: S. cerevisiae aging, superoxide DHE fluorescence; at 10 µM; stronger effect = lower value
[9] = target: Beta-adrenergic receptor kinase 1 (Homo sapiens) (UniProt P25098); experiment: GRK2 binders displacing RNA aptamer, biochemical, validation, human GRK2, bead flow cytometry (AID 488806;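 active = aptamer binding inhibition above 30%, about 3 SD of noise from non-fluorescent compounds; inactive = inhibition at or below 30%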); settings: bead-bound GRK2, FAM-aptamer displacement, at 10 µM, stronger effect = higher value
Chain of Beta-adrenergic receptor kinase 1 (Homo sapiens) (P25098 whole entry, looked up): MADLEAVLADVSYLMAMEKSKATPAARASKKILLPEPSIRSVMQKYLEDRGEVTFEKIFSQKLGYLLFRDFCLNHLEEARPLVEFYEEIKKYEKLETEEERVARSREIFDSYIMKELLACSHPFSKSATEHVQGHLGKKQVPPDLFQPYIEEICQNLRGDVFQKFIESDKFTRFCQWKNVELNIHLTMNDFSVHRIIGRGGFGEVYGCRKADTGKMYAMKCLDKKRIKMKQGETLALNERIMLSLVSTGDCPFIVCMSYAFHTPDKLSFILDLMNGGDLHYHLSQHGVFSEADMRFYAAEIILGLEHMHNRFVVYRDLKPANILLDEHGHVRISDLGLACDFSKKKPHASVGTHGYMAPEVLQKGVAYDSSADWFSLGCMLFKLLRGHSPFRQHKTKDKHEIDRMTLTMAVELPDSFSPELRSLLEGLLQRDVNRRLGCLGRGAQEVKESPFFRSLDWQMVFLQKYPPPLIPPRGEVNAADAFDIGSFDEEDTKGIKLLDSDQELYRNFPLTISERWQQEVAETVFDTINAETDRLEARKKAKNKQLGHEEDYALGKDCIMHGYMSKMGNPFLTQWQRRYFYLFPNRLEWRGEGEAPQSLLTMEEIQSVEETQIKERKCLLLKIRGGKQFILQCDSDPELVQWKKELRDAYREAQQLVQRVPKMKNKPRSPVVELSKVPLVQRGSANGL

[10] = target: Beta-2 adrenergic receptor (Homo sapiens) (UniProt P07550); experiment: beta2AR agonists driving receptor internalization, pilot screen, cell-based, FAP fluorogen, flow cytometry, validation set (AID 504459;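 active = percent response above 42, roughly 3 SD of non-fluorescent test compounds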;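 also: agonist-driven loss of surface beta2AR via internalization measured by FAP dye flow cytometry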); settings: Am2.2-beta2AR cells, FAP surface receptor flow cytometry; at 10 µM; stronger effect = higher value
Chain of Beta-2 adrenergic receptor (Homo sapiens) (P07550 whole entry, looked up): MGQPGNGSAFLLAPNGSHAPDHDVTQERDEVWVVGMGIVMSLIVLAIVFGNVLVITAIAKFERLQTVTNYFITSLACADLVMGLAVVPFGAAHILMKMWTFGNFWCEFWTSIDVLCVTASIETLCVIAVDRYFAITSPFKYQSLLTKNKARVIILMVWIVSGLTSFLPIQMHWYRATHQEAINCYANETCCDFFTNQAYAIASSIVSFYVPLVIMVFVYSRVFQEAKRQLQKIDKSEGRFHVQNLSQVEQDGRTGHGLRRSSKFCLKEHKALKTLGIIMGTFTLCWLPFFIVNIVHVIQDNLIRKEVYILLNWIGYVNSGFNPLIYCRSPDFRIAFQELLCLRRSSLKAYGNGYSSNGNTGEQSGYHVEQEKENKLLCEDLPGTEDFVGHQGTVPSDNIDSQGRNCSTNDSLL

[11] = target: AP-2 complex subunit beta (Homo sapiens) (UniProt P63010); experiment: inhibitors of arrestin peptide binding to AP2, pilot screen, biochemical, validation set, GST-AP2 beads, flow cytometry (AID 504541;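 active = inhibition above 54%, about 3 SD of non-fluorescent compounds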;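 also: AP2 carries R879A mutation and is captured from E. coli lysate; bead-bound FITC arrestin peptide fluorescence measuring arrestin peptide binding to AP2; 0% = DMSO wells and 100% = excess unlabeled arrestin peptide control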); settings: FITC arrestin peptide, at 10 µM, stronger effect = higher value, AP2 beta2 appendage fragment, R879A mutant
Chain of AP-2 complex subunit beta (Homo sapiens) (P63010 whole entry, looked up, the tested form may be a part, one chain of several): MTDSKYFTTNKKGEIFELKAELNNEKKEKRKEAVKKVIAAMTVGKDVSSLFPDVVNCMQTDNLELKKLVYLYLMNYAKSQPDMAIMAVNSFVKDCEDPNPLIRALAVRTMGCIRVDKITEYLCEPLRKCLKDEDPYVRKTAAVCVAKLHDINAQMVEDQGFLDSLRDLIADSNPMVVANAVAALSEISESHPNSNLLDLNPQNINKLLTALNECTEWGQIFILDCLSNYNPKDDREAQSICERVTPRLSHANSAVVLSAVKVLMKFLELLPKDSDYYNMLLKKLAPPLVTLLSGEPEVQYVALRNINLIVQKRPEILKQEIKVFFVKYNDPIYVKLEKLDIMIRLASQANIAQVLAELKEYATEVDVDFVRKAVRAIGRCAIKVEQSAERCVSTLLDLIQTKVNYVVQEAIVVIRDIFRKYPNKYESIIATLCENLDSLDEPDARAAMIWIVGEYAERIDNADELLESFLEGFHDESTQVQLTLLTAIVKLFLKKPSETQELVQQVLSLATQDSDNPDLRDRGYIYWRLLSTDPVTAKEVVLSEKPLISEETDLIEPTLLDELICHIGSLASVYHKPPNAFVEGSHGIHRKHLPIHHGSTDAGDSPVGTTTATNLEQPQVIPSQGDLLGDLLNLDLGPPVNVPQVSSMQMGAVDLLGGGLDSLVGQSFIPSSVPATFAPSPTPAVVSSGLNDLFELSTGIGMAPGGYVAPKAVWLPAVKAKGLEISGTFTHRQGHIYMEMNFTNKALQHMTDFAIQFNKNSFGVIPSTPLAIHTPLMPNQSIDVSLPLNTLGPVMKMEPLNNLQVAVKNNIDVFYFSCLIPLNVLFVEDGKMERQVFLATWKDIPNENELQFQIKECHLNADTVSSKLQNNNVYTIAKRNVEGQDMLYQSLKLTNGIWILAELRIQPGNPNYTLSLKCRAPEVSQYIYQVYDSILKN

[12] = yeast V-ATPase proton transport modulators, S. cerevisiae, pHLuorin, HTS validation (AID 504600; in the data active = response above about 15%;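 also: plate controls were DMSO for no effect and reference compound for full effect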); settings: S. cerevisiae pHLuorin cytosolic pH, at 10 µM, stronger effect = higher value
[13] = system: anti-desmoglein-3 scFv antibody binding to human DSG3; experiment: inhibitors of anti-DSG3 scFv binding to DSG3, pilot screen, biochemical, validation compound set, bead-based, flow cytometry (AID 588368;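 active = binding below the plate cutoff, the plate median minus 3 SD, with a reading above zero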;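 also: signal is the median channel fluorescence of bead-bound GFP antibody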); settings: Protein G beads, DSG3-Fc, scFv-GFP binding, at 10 µM, stronger effect = lower value
[14] = inhibitors of fungal efflux pumps CDR1, CDR2, MDR1, pilot screen, validation compound set, multiplex, phenotypic (AID 588506);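 also: Nile Red retained in cells so higher fluorescence means more efflux inhibition; 0 = negative control wells and 1 = enniatin B 25 µM full block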; settings: S. cerevisiae pump-expressing triplex, Nile Red efflux flow cytometry; at 10 µM; stronger effect = higher value; the pumps come from Candida albicans
[15] = target: ATP-binding cassette sub-family B member 6 (Homo sapiens) (UniProt Q9NP58); experiment: ABCB6 transporter inhibitors, pilot screen, K562-ABCB6 cells, flow cytometry, validation set (AID 588550;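 active = inhibition above the screen-wide mean plus 3 SD, about 51%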;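 also: 0% = DMSO wells and 100% = benzethonium chloride 70 µM positive control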); settings: K562-ABCB6 porphyrin accumulation, 1 h, at 10 µM, stronger effect = higher value
Chain of ATP-binding cassette sub-family B member 6 (Homo sapiens) (Q9NP58 whole entry, looked up): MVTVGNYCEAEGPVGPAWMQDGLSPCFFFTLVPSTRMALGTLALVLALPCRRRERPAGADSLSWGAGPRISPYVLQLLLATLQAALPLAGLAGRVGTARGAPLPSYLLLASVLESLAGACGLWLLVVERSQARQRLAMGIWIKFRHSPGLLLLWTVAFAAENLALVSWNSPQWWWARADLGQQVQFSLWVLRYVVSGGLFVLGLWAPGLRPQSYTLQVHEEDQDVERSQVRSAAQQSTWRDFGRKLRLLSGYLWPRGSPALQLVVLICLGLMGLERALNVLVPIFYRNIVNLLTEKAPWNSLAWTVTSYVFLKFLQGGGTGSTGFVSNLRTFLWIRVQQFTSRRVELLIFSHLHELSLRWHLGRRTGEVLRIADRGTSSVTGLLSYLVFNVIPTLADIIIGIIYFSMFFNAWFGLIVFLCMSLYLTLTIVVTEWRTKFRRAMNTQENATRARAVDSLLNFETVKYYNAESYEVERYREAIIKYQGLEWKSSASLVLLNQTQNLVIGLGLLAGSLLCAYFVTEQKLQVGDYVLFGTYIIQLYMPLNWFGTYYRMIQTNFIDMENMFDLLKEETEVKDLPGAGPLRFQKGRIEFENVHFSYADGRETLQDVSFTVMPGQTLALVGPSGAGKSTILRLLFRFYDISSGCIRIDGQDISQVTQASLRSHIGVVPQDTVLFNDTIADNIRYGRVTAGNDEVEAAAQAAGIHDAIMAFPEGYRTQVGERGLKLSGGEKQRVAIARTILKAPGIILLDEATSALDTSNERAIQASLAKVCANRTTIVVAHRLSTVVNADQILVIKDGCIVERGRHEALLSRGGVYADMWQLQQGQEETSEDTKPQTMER

[16] = promoters of myeloid differentiation in arrested cells, primary screen, cell-based, GFP/MAC1 double positive, flow cytometry, validation set (AID 588685;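 active = differentiation response of at least 50%, scaled between solvent and reference control, from cells with both markers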;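 also: compound exposure lasts four days before antibody staining and flow analysis; 0% = DMSO wells and 100% = 5 µM fulvestrant positive control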); settings: ER-HoxA9 marrow cells, stronger effect = higher value, normalized: vehicle 0, fulvestrant 100

COc1cc(-c2nnc(-c3cccs3)o2)cc(OC)c1OC
inactive: percent of DMSO control GFP [1] 102% | GFP response vs DMSO [2] 106% | percent response of DMSO control [3] 99.7% | GFP response vs DMSO [4] 103% | GFP response, % of DMSO [5] 86.3% | vesicle binding response [6] 98.4% | inhibition [7] -1.09% | superoxide response (% of plate) [8] 99.2% | aptamer binding inhibition [9] 3% | response [10] -28% | inhibition [11] 5.76% | binding (% of control) [13] 101% | efflux inhibition (fraction of control) [14] 0.15 | inhibition [15] 29% | differentiation response [16] -1.65%
active: response [12] 33.5%
61.1%: double positive events [6]

O=C(/C=C/c1ccc(F)cc1)N1CC[C@@]2(O)CCCC[C@H]2C1
inactive: percent of DMSO control GFP [1] 96.7% | GFP response vs DMSO [2] 112% | percent response of DMSO control [3] 89.1% | GFP response vs DMSO [4] 125% | GFP response, % of DMSO [5] 96.5% | vesicle binding response [6] 198% | inhibition [7] -4.52% | superoxide response (% of plate) [8] 98.4% | aptamer binding inhibition [9] 3% | response [10] 15.3% | inhibition [11] -5.97% | response [12] 10.1% | binding (% of control) [13] 98% | efflux inhibition (fraction of control) [14] -0.13 | inhibition [15] 7% | differentiation response [16] -13.6%
61.1%: double positive events [6]

CCn1c(/C=C/c2ccccc2)nc2ccccc2c1=O
inactive: percent of DMSO control GFP [1] 98.8% | GFP response vs DMSO [2] 111% | percent response of DMSO control [3] 78.7% | GFP response vs DMSO [4] 122% | GFP response, % of DMSO [5] 92.6% | vesicle binding response [6] 134% | inhibition [7] 7.76% | superoxide response (% of plate) [8] 102% | aptamer binding inhibition [9] 3% | response [10] 18.5% | inhibition [11] -8.94% | response [12] 1.61% | binding (% of control) [13] 101% | efflux inhibition (fraction of control) [14] 0.08 | inhibition [15] 7% | differentiation response [16] 18.4%
59.1%: double positive events [6]

O=C(OCC(O)C(O)COC(=O)c1ccccc1)c1ccccc1 (stereo not drawn)
inactive: percent of DMSO control GFP [1] 102% | GFP response vs DMSO [2] 105% | percent response of DMSO control [3] 105% | GFP response vs DMSO [4] 106% | GFP response, % of DMSO [5] 107% | vesicle binding response [6] 102% | inhibition [7] -10.5% | superoxide response (% of plate) [8] 105% | aptamer binding inhibition [9] -1% | response [10] -4.55% | inhibition [11] 2.63% | response [12] -5% | binding (% of control) [13] 97.7% | efflux inhibition (fraction of control) [14] 0.17 | inhibition [15] 2% | differentiation response [16] -16.3%
58.5%: double positive events [6]
